In PubChem BioAssay (EPA / NIEHS) one finds outcome and AC50 data, which are given here for five molecules.

For test [1], the target named is Paired box protein Pax-6 (Homo sapiens) (UniProt P26367). Nature of the test: ATG_Pax6_CIS: Attagene CIS-FACTORIAL HepG2 Assay for human Paired Box 6 (PAX6) (AID 2282956). The following applies: HepG2 CIS-FACTORIAL PAX6 reporter transcription, RNA readout; actives raise or lower the signal. The essentials:
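HepG2 cells transiently transfected with cis-promoter-driven multiplexed reporter units sensing endogenous transcription factor activity; 24 h chemical exposure. Reporter mRNA quantified by RT-PCR, 6-FAM labelling, HpaI digestion and capillary electrophoresis; bidirectional fit versus DMSO baseline.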

Test [2] can be described thus: ATG_PXRE_CIS: Attagene CIS-FACTORIAL HepG2 Assay for human Pregnane X Receptor Element (PXRE) (AID 2282957). The following applies: HepG2 Attagene CIS-FACTORIAL PXRE reporter, mRNA; actives raise or lower the signal. The essentials: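 Cis-element reporter mRNA in human hepatoma HepG2 cells is measured 24 h post-dosing by RT-PCR, primer-extension labeling and capillary electrophoresis; gain or loss of signal is fitted relative to DMSO.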

Test [3] can be described thus: ATG_PPRE_CIS: Attagene CIS-FACTORIAL HepG2 Assay for human Peroxisome Proliferator-activated Response Element (PPRE) (AID 2282958). The note with it: HepG2 PPRE cis-element reporter, Attagene transcription factor profiling; actives raise or lower the signal. The essentials: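 Read-out: fluorescent reporter mRNA fragments resolved by capillary electrophoresis after RT-PCR. HepG2 cells carried transiently transfected PPRE-driven cis reporter constructs and were dosed for 24 h; gain or loss of signal fitted relative to DMSO.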

Test [4] in a line: ATG_RORE_CIS: Attagene CIS-FACTORIAL HepG2 Assay for human RAR-related Orphan Receptor Element (RORE) (AID 2282959). The note with it: HepG2 Attagene cis-factorial RORE reporter, mRNA; actives raise or lower the signal. The essentials: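 Readout: fluorescent reporter mRNA by RT-PCR plus capillary electrophoresis, 24 h after dosing transfected HepG2 cells. Endogenous transcription factor activity on a cis promoter element is measured. Gain or loss of signal fitted against DMSO.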

Test [5] is described as follows: ATG_Sox_CIS: Attagene CIS-FACTORIAL HepG2 Assay for human SRY-box transcription factor (SOX) (AID 2282960). The following applies: HepG2 Attagene cis-factorial SOX reporter, mRNA; actives raise or lower the signal. The essentials: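 Read-out: fluorescent RT-PCR products of SOX1-linked reporter transcripts resolved by capillary electrophoresis, fitted bidirectionally against DMSO. Transiently transfected HepG2 cells, 24 h after chemical exposure, endogenous transcription factor activity.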

The target in test [6] is Transcription factor Sp1 (Homo sapiens) (UniProt P08047). Nature of the test: ATG_Sp1_CIS: Attagene CIS-FACTORIAL HepG2 Assay for human Specificity Protein 1 (Sp1) (AID 2282961). The note with it: HepG2 Sp1 cis-reporter transcription, actives raise or lower the signal. The essentials:
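Read-out: fluorescence of 6-FAM-labeled, HpaI-digested RT-PCR products separated by capillary electrophoresis. HepG2 cells carried transfected cis-element reporter units and were exposed to chemicals for 24 h; gain or loss of signal fitted relative to DMSO.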

The nature of test [7]: ATG_SREBP_CIS: Attagene CIS-FACTORIAL HepG2 Assay for human Sterol Regulatory Element Binding (SREBP) (AID 2282962). The note with it: HepG2 Attagene cis-factorial SREBP reporter, mRNA; actives raise or lower the signal. The essentials: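 HepG2 cells transiently transfected with multiplexed cis-promoter reporter units sensing endogenous transcription factors; reporter mRNA measured 24 h after dosing by RT-PCR, 6-FAM labeling, HpaI digestion and capillary electrophoresis. Bidirectional fit versus DMSO.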

Test [8] in a line: ATG_TA_CIS: Attagene CIS-FACTORIAL HepG2 Assay for human TA Basal Promoter (AID 2282964). The note with it: HepG2 Attagene CIS-factorial TA basal promoter reporter; actives raise or lower the signal. The essentials:
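HepG2 cells transiently transfected with multiple reporter units under cis promoter elements, reporting endogenous transcription factor activity; this endpoint tracks the TA basal promoter as background control. Reporter mRNA after 24 h dosing measured by RT-PCR/capillary electrophoresis; bidirectional fits versus DMSO.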

Test [9] can be described thus: ATG_TCF_b_cat_CIS: Attagene CIS-FACTORIAL HepG2 Assay for human T-Cell-Factor with beta-catenin (TCF/b-cat) (AID 2282965). The following applies: HepG2 TCF/beta-catenin cis-reporter transcription, actives raise or lower the signal. The essentials: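 Endogenous transcription factor activity is captured through cis-promoter reporter constructs transiently introduced into human HepG2 liver cells. Induced reporter mRNA is measured after 24 h and fitted bidirectionally relative to DMSO.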

Test [10] in a line: ATG_TAL_CIS: Attagene CIS-FACTORIAL HepG2 Assay for human TAL Basal Promoter (AID 2282966).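 Note: background control endpoint measuring basal TAL promoter reporter mRNA not a specific factor.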 The following applies: HepG2 Attagene cis-factorial TAL promoter reporter; actives raise or lower the signal. The essentials: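 In this cell-based multiplex, HepG2 liver cells bearing cis-promoter reporter constructs are dosed for 24 hours. Total RNA is reverse-transcribed and amplified, labelled fragments are sized by capillary electrophoresis, and signal changes are fitted bidirectionally versus DMSO.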

Test [11] in a line: ATG_TGFb_CIS: Attagene CIS-FACTORIAL HepG2 Assay for human Transforming Growth Factor (TGF) (AID 2282967). The following applies: HepG2 Attagene CIS TGFb reporter, mRNA transcription; actives raise or lower the signal. The essentials: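 HepG2 cells transiently transfected with cis-promoter-driven multiple reporter units measure endogenous TF activity; reporter mRNA quantified at 24 h by RT-PCR, FAM labeling, HpaI digestion and capillary electrophoresis. Bidirectional fit vs DMSO.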

Test [12] is described as follows: ATG_VDRE_CIS: Attagene CIS-FACTORIAL HepG2 Assay for human Vitamin D Receptor Element (VDRE) (AID 2282968). The following applies: HepG2 VDRE cis-reporter transcription, actives raise or lower the signal. The essentials: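 Reporter mRNA induction, quantified by capillary electrophoresis of fluorescently labelled RT-PCR products, was read 24 h after dosing HepG2 cells carrying transiently transfected cis-regulated reporter units; gain or loss relative to DMSO.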

The target in test [13] is Estrogen receptor (Homo sapiens) (UniProt P03372). Nature of the test: ATG_ERa_TRANS: Attagene TRANS-FACTORIAL HepG2 Assay for human Estrogen Receptor alpha (ERa) (AID 2282970; active = hit-call score of the fitted dose curve at least 0.9, where 1 is the maximum). The following applies: HepG2 Attagene TRANS ERa GAL4 reporter, mRNA. The essentials: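 After 24 h of compound treatment, RNA from HepG2 cells bearing transfected GAL4-UAS reporter constructs is converted to cDNA, amplified and fluorescently labelled. Capillary electrophoresis resolves the ERa-linked reporter; DMSO serves as negative control.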
Chain of Estrogen receptor (Homo sapiens) (P03372 whole entry, looked up, the tested form may be a part): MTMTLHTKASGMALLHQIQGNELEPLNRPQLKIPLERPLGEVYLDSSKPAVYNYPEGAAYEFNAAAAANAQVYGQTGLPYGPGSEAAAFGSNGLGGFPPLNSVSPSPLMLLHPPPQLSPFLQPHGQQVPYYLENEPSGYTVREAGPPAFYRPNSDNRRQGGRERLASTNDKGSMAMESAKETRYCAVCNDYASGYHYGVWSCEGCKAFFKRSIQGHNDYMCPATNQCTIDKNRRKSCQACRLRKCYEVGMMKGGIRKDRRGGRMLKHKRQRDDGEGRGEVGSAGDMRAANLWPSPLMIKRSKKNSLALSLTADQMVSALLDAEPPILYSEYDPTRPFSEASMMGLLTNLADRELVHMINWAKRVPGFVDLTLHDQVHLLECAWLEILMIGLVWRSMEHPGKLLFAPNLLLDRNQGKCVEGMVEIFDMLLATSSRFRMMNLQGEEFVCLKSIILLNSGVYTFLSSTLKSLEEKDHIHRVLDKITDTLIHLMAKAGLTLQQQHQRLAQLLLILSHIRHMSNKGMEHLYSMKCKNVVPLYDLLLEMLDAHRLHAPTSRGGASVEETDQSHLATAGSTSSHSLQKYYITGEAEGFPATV

The target of test [14] is X-box-binding protein 1 (Homo sapiens) (UniProt P17861). Nature of the test: ATG_Xbp1_CIS: Attagene CIS-FACTORIAL HepG2 Assay for human X-box Binding Protein 1 (XBP1) (AID 2282972). The note with it: HepG2 XBP1 cis-element reporter, Attagene multiplex; actives raise or lower the signal. The essentials: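 HepG2 cells transiently transfected with multiple cis-element reporter units report endogenous TF activity; 24 h exposure, then reporter mRNA measured by RT-PCR, 6-FAM labelling, HpaI digestion and capillary electrophoresis. Bidirectional fitting versus DMSO.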
Chain of X-box-binding protein 1 (Homo sapiens) (P17861 whole entry, looked up): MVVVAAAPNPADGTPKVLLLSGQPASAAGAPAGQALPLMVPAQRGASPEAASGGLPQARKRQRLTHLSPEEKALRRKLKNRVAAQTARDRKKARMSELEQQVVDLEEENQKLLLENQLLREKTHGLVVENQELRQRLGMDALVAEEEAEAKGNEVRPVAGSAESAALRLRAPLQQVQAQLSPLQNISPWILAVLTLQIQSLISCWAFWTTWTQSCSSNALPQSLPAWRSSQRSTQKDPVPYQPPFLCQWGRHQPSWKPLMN

For test [15], the target named is Signal transducer and activator of transcription 3 (Homo sapiens) (UniProt P40763). Nature of the test: ATG_STAT3_CIS: Attagene CIS-FACTORIAL HepG2 Assay for human Signal Transducer and Activator of Transcription 3 (STAT3) (AID 2282963). The following applies: HepG2, Attagene cis-factorial STAT3 reporter transcription; actives raise or lower the signal. The essentials: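 Endogenous STAT3-responsive cis-element activity was read in transiently transfected HepG2 cells after 24 h treatment. Reporter transcripts were quantified via RT-PCR and capillary electrophoresis, with DMSO as negative control and bidirectional curve fitting.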
Chain of Signal transducer and activator of transcription 3 (Homo sapiens) (P40763 whole entry, looked up): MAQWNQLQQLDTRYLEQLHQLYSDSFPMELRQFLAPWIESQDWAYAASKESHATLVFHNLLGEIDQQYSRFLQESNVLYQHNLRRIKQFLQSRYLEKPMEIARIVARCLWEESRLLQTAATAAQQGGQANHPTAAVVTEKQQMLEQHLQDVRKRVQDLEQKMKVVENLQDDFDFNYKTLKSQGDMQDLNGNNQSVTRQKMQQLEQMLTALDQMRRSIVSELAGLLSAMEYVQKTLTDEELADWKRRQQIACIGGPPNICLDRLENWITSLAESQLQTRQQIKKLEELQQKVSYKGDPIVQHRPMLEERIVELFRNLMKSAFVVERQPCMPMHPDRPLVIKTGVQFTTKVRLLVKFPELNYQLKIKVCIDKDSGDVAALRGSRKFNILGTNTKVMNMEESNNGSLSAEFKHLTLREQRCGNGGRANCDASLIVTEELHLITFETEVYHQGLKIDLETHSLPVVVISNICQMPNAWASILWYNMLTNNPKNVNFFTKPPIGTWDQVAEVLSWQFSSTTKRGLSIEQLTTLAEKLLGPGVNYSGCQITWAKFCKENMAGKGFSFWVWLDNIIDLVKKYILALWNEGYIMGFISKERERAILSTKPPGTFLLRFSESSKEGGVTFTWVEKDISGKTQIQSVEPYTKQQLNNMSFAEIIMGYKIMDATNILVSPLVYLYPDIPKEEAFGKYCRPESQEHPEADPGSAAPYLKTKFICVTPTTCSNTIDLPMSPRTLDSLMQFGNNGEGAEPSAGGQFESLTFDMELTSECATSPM

The nature of test [16]: ATG_GAL4_TRANS: Attagene TRANS-FACTORIAL HepG2 Assay for GAL4 (Internal Marker) (AID 2282976; active = hit-call score of the fitted dose curve at least 0.9, where 1 is the maximum). The following applies: HepG2 Attagene TRANS GAL4 internal marker reporter. The essentials:
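RT-PCR/capillary electrophoresis readout of reporter mRNA. HepG2, transient MRTU transfection (GAL4-UAS reporters), 24 h compound exposure. Background-control endpoint, positive direction vs DMSO baseline.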

Test [17] deals with Nuclear receptor subfamily 1 group I member 3 (Homo sapiens) (UniProt Q14994). Nature of the test: ATG_CAR_TRANS: Attagene TRANS-FACTORIAL HepG2 Assay for human Constitutive Androstane Receptor (CAR) (AID 2282969; active = hit-call score of the fitted dose curve at least 0.9, where 1 is the maximum;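 note: activators raise reporter mRNA above DMSO so AC50 marks induction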). The following applies: HepG2 Attagene TRANS-FACTORIAL CAR reporter. The essentials:
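Readout is reporter mRNA induction, quantified by fluorescent primer extension and capillary electrophoresis after RT-PCR. Cells were HepG2 transiently carrying chimeric NR-Gal4 constructs with GAL4-UAS reporters, treated for 24 h; activity scored upward from DMSO.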

Test [18] in a line: ATG_M_19_TRANS: Attagene TRANS-FACTORIAL HepG2 Assay for M19 Transcription Factor (Internal Marker) (AID 2282974; active = hit-call score of the fitted dose curve at least 0.9, where 1 is the maximum). The following applies: HepG2 Attagene TRANS-FACTORIAL M19 internal marker reporter. The essentials:
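24 h chemical exposure of transiently transfected HepG2 (MRTU library). RNA → oligo(dT) RT → PCR → 6-FAM labelling → HpaI cut → CE fluorescence. Positive-direction fit vs DMSO baseline; background internal-marker readout.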

Test [19] has as its target Steroid hormone receptor ERR1 (Homo sapiens) (UniProt P11474). Nature of the test: ATG_ERRa_TRANS: Attagene TRANS-FACTORIAL HepG2 Assay for human Estrogen-Related Receptor alpha (ERRa) (AID 2282971; active = hit-call score of the fitted dose curve at least 0.9, where 1 is the maximum). The note with it: HepG2 Attagene TRANS reporter, ERRa transactivation. The essentials: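 Transfected HepG2, 24 h dosing, ERRa-Gal4 chimera driving GAL4-UAS reporter. Readout: reporter mRNA via RT-PCR plus capillary electrophoresis (fluorescence). Positive direction vs DMSO control.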

Results filed as inconclusive are left out. The source made the active and inactive calls. Rule for the calls, unless noted: active = hit-call score of the fitted dose curve at least 0.9, where 1 is the maximum; inactive = score below 0.9.

Chain of Transcription factor Sp1 (Homo sapiens) (P08047 whole entry, looked up): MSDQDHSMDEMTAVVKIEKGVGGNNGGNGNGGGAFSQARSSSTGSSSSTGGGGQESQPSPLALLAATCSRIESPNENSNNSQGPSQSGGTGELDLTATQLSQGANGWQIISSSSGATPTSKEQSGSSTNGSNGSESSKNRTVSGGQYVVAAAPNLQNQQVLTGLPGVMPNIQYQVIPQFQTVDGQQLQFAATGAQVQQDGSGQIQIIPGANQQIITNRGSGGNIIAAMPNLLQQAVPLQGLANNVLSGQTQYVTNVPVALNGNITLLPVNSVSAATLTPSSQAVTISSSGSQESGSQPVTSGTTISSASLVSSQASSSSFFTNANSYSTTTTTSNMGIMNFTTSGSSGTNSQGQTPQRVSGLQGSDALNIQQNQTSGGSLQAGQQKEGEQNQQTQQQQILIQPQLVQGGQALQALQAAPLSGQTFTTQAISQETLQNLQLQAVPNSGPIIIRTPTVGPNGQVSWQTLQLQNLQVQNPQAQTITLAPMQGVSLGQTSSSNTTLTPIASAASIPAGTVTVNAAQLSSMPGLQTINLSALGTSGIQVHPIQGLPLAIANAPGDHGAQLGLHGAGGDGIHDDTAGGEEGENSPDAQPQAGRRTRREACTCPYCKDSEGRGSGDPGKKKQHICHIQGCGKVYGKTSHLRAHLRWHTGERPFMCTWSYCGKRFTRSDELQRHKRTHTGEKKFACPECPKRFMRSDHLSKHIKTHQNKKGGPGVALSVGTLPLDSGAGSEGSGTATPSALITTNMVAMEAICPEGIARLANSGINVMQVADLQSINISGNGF
Chain of Paired box protein Pax-6 (Homo sapiens) (P26367 whole entry, looked up): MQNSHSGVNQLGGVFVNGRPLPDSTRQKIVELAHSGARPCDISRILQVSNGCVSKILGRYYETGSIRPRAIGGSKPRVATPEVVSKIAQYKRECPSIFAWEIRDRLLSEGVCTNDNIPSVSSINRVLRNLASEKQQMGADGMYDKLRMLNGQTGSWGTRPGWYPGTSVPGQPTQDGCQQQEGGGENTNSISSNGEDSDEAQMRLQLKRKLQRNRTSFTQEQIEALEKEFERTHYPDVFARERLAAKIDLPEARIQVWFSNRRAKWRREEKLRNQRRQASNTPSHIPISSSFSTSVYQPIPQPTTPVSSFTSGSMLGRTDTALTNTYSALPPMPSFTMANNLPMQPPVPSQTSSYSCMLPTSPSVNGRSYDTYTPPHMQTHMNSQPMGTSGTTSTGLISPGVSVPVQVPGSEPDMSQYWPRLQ
Chain of Steroid hormone receptor ERR1 (Homo sapiens) (P11474 whole entry, looked up, the tested form may be a part): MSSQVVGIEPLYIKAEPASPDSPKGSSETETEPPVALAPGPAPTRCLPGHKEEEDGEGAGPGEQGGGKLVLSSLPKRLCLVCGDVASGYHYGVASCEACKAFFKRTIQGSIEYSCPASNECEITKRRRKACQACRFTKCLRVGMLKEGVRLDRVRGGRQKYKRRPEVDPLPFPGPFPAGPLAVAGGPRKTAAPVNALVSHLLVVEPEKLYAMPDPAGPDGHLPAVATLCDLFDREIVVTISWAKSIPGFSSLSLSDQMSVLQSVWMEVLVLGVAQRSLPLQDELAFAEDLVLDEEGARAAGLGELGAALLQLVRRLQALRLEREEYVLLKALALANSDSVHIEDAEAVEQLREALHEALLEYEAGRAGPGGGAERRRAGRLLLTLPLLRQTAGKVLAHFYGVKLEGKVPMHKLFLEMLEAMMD
Chain of Nuclear receptor subfamily 1 group I member 3 (Homo sapiens) (Q14994 whole entry, looked up, the tested form may be a part): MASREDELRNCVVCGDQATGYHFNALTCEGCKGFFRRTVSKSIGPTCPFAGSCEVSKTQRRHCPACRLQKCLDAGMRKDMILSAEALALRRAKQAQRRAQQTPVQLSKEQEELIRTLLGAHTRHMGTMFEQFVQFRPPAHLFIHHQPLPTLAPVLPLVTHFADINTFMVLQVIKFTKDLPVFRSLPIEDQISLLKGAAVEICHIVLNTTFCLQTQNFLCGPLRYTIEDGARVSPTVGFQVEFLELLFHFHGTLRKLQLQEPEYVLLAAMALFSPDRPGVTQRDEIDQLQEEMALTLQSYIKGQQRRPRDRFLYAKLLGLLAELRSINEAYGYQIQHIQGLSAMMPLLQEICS

As usually defined, the AC50 is the concentration at which the activity in the assay is half-maximal. In the case of `O=C(O)c1ccccc1Nc1cccc(C(F)(F)F)c1`, the molecule was called inactive in test [1], in test [5], in test [6], in [9], in test [10] and in test [11]. Also, the result in test [13] was inactive. Moreover, the AC50 is 5.5 µM (active) in test [2]; 33 µM (active) in test [3]; 100 µM (active) in test [4]; 26.5 µM (active) in test [7]; 100 µM (active) in test [8]; 44.5 µM (active) in test [12]. Moreover, in [14], the AC50 was 76.5 µM (active).
Consider `C=C(C)CCO`, for which the molecule was called inactive in test [1], in test [3], in test [4], in test [5], in test [6] and in test [7]. Moreover, the outcome in test [15], in test [8], in [10], in test [12], in [13] and in test [14] was inactive. The result in test [16] was inactive. For the same molecule, the AC50 is 5.16 µM (active) in [2] and 0.316 µM (active) in test [11].
Turning to `O=c1n(CCO)c(=O)n(CCO)c(=O)n1CCO`, the result in [1], in test [2], in test [3], in [4], in [5] and in test [6] was inactive. Moreover, the result in test [7], in test [15], in test [8], in test [10], in test [11] and in test [12] was inactive. Moreover, the result in test [17], in test [14], in test [18] and in test [16] was inactive.
`Cc1cc(C)c(C)c(O)c1`: the molecule was called inactive in test [1], in test [3], in test [4], in test [5], in test [6] and in test [7]. Further, the molecule was called inactive in [15], in test [8], in test [11], in test [12], in [17] and in test [13]. Also, the outcome in [19], in [14], in test [18] and in [16] was inactive. Besides, the AC50 in test [2] was 42.3 µM (active).
As to `CCCCCCCCCCCSCC(=O)O`, the AC50 in test [1] was 100 µM (active); in [3], 5.09 µM (active); in test [4], 51.6 µM (active); in [6], 151 µM (active); in test [7] it was 25.1 µM (active); in test [8], 98 µM (active). Further, the AC50 is 100 µM (active) in test [10], 100 µM (active) in test [11], 80.2 µM (active) in [12] and 100 µM (active) in test [14]. The molecule was called inactive in test [2], in test [5], in test [15], in [19], in test [18] and in test [16].
